Each structure is given as a SMILES string. Inconclusive results are not listed. The source made the active and inactive calls. Calls come from the whole dose curve; as a rule, active = well fitted curve in the direction sought with a large enough effect; inconclusive = small, poorly fitted or top-dose-only effect, or another doubt; inactive = no such curve, though single readings can be large; an effect the other way counts as inactive or inconclusive.

The nature of assay [1]: qHTS of pediatric cancer cell lines to identify multiple opportunities for drug repurposing: Confirmatory screen for SK-N-SH cells (AID 1347129).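 Note: cells exposed to compound for 48 h before viability read; nearly all actives have a fitted effect of over 60% in size.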 Note: potency is the fitted concentration of half-maximal effect. In outline: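 Viability after 48 h compound treatment at 37C, 500-1,000 cells/well, read as ATP luminescence with CellTiter-Glo. Primary screens used 11-point (MIPE, 0.78 nM-46 µM) or 8-point (NPC, 0.59 nM-46 µM) final concentrations; follow-up screens used 11-point dilutions.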

Assay [2] in a line: qHTS to identify inhibitors of the type 1 interferon - major histocompatibility complex class I in skeletal muscle: primary screen against the NCATS Pharmaceutical Collection (AID 1347407).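 Note: luminescence of HiBiT knocked into endogenous HLA-B as interferon-induced MHC class I level.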 In outline:
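Cells were seeded with 4 ng/ml IFN-beta, incubated 1 h, then dosed with compounds over eight 1:5 steps up to 46 uM final. After 24 h at 37 C, HiBiT lytic reagent was added and luminescence read after 10 min lysis in the dark.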
(In general: In qHTS, concentration-response curves come from the screen itself.)

Assay [3] relates to Zika virus NS2B-NS3 protease. The assay can be described thus: Primary screen GU AMC qHTS for Zika virus inhibitors (AID 1347154). Note: nearly all actives have a fitted effect of over 70% in size. In outline:
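Unlinked Zika NS2B hydrophilic domain–NS3 protease complex at 25 nM in 10 mM Tris-HCl pH 8.0, 0.01% Tween 20, with an AMC peptide substrate. Fluorescence change (340/450 nm) over 15 min at room temperature, normalized to controls, fitted to 4-parameter Hill.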

Assay [4] addresses N-terminal Xaa-Pro-Lys N-methyltransferase 1 (Homo sapiens) (UniProt Q9BV86). Briefly: qHTS Assay for Inhibitors of N-terminal methyltransferase 1 (NTMT1): LOPAC validation of the NTMT1 SAHH-coupled ThioGlo3 Assay (AID 1347143).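 Note: SAH from peptide methylation measured as thiol fluorescence via SAHH coupling and ThioGlo3; nearly all actives have a fitted effect of over 70% in size.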 In outline: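 Recombinant human NTMT1 (125nM) was pre-incubated 1 min at room temperature with compounds over a concentration range, then a mix of 100uM SAM, 10uM SAHH and 15uM ThioGlo3 (concentrations in added reagent) was added. ThioGlo3 fluorescence (ex 340/em 450nm) after 30 min was normalized to the initial reading.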

For another assay, the target named is Furin (Homo sapiens) (UniProt P09958). The assay can be described thus: Furin counterscreen qHTS for Zika virus inhibitors (AID 1347149).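 Note: purified recombinant full-length human furin enzyme at 5 nM; fluorescence gain from furin cutting a BOC-RVRR-AMC peptide substrate over 15 min; top concentration of the series differs between compounds; nearly all actives have a fitted effect of over 70% in size.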 The procedure, abridged:
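Fluorogenic cleavage of BOC-RVRR-AMC (2 microM final, Km ~15 µM) was monitored (ex 340, em 450 nm) at 37C after 15 min RT preincubation of 5 nM furin with compounds in HEPES pH 7.0 buffer with CaCl2 and Triton X-100. Percent inhibition was fitted to a 4-parameter Hill curve.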
(The purpose of a counterscreen is to sort out artefacts and off-target activity.)

Assay [5] is described as follows: Confirmatory screen GU Rhodamine qHTS for Zika virus inhibitors qHTS (AID 1347157). Note: potency is the fitted concentration of half-maximal effect; nearly all actives have a fitted effect of over 70% in size. The procedure, abridged:
(§1)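 Compounds, tested up to 114 microM, were incubated for 15 minutes with 25 nM unlinked NS2B-NS3 protease at pH 8.0. Cleavage of 1.5 microM Rhodamine110 substrate was then followed by fluorescence for 15 minutes.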

Assay [6] has as its system Zika virus NS2B-NS3 protease (unlinked complex). Briefly: Primary screen GU Rhodamine qHTS for Zika virus inhibitors: Unlinked NS2B-NS3 protease assay (AID 1347159). Note: nearly all actives have a fitted effect of over 60% in size. Note: potency is the fitted concentration of half-maximal effect. The procedure, abridged: as §1
Assay [7] is described as follows: Confirmatory screen NINDS Rhodamine qHTS for Zika virus inhibitors (AID 1347161). Note: potency is the fitted concentration of half-maximal effect; nearly all actives have a fitted effect of over 60% in size. In outline: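 Purified linked NS2B-NS3 protease (NS2B hydrophilic domain joined to NS3 protease by flexible linker), 25 nM in 10 mM Tris-HCl pH 8.0, 0.01% Tween 20. Compounds titrated, 15 min preincubation at room temperature; 1.5 microM Rhodamine110 substrate, FITC fluorescence change over 15 min.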

Assay [8] has as its system Zika virus NS2B-NS3 protease (linked). Briefly: 384 well plate NINDS AMC confirmatory qHTS for Zika virus inhibitors (AID 1347163). Note: potency is the fitted concentration of half-maximal effect; nearly all actives have a fitted effect of over 50% in size. In outline: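 Linked NS2B-NS3 protease (final 5 nM, 30 nM or 60 nM) was preincubated with compounds (final up to 1 mM) for ~15 minutes. Ac-VKTGKR-AMC substrate (final 30 microM) then reacted for 25 minutes at room temperature in the dark. Fluorescence (ex 355/em 460 nm) was normalized to no-enzyme and no-inhibitor controls.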

The test system of assay [9] is Zika virus NS2B-NS3 protease (linked construct). Briefly: 384 well plate NINDS Rhodamine confirmatory qHTS for Zika virus inhibitors (AID 1347164). Note: potency is the fitted concentration of half-maximal effect; nearly all actives have a fitted effect of over 65% in size. As to conditions: rhodamine-110 peptide substrate fluorescence. The procedure, abridged: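 Compounds are incubated about 15 minutes with linked protease (5, 30 or 60 nM final). Rhodamine 110-tagged Ac-LKRR substrate (10 microM final) is added and fluorescence measured after 25 minutes.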

Assay [10] concerns the target Lysine-specific demethylase 5B (Homo sapiens) (UniProt Q9UGL1). The assay can be described thus: Optimization screen for KDM5B Histone Demethylases FDH coupled qHTS against the LOPAC library (AID 1347166). The procedure, abridged:
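KDM5BDeltaAP (200nM final) preincubated 10 min with compound, then 12.5uM H3K4Me3, 25uM a-ketoglutarate, ascorbate, Fe(II), NAD+ and FDH added; 50mM HEPES pH 7.5, 0.01% Tween-20. NADH fluorescence (340/450 nm) change over 30 min, room temperature.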

The nature of assay [11]: HepG2 cells viability qHTS for Zika virus inhibitors (AID 1347168). In outline:
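Cells seeded at 2.5 x 10^5 cells/mL in DMEM with 4% FBS and attached overnight at 37 degrees C, then exposed to compound for 24 to 48 hours. Viability read as ATP content by CellTiter Glo luminescence.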

The nature of assay [12]: Tertiary RLuc qRT-PCR qHTS assay for Zika virus inhibitors (AID 1347169). Note: potency is the fitted concentration of half-maximal effect; nearly all actives have a fitted effect of over 55% in size. The procedure, abridged:
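Orthogonal cell-based infection assay using recombinant ZIKV-RLuc (Cambodian) in Vero cells; compound added prior to virus at MOI 1-2. Incubation lasts 48-72 hrs at 37 degrees C before live-cell Renilla substrate is added and luminescence measured.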
Background: Real-time PCR tracks product formation cycle by cycle.

In assay [13] the test system is Zika virus NS2B-NS3 protease (linked construct). Briefly: Primary screen NINDS Rhodamine qHTS for Zika virus inhibitors (AID 1347160). Note: nearly all actives have a fitted effect of over 55% in size. To be noted: outcome: dose series up to 57.1 µM unless noted. In outline:
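Percent inhibition, normalized to uninhibited and enzyme-free controls, is fitted to a 4-parameter Hill equation. Fluorescence change comes from a 15-min cleavage of 1.5 microM bis-peptide Rhodamine110 substrate by 25 nM linked NS2B-NS3 at room temperature.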

Furin (Homo sapiens), sequence (P09958 whole entry, looked up): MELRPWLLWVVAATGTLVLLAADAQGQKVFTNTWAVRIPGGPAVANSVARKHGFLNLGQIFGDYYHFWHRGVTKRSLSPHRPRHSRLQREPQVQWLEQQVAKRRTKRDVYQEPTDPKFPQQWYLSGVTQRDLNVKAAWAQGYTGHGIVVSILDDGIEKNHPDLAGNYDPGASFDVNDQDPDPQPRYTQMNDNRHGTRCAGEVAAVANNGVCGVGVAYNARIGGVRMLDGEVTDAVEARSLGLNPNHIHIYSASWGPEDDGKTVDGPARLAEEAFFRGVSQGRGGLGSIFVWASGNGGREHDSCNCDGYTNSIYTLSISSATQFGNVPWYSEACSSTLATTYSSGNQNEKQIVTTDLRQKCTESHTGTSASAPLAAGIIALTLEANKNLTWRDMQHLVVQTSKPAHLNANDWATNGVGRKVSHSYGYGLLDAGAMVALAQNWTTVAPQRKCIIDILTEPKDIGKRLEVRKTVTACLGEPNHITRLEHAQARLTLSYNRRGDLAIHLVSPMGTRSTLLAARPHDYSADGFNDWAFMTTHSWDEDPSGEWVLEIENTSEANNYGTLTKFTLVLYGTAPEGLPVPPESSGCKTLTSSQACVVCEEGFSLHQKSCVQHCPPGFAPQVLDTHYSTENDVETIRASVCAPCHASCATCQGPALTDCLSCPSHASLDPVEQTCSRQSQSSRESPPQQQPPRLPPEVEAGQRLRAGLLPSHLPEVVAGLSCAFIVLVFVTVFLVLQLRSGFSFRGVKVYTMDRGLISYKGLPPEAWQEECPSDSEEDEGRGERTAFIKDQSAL
N-terminal Xaa-Pro-Lys N-methyltransferase 1 (Homo sapiens), sequence (Q9BV86 whole entry, looked up): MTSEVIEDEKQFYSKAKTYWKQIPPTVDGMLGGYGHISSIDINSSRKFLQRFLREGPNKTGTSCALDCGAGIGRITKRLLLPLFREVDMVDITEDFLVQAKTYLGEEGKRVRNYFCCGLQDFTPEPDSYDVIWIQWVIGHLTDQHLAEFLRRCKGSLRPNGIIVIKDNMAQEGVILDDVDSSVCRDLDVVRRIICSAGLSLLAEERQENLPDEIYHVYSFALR
Lysine-specific demethylase 5B (Homo sapiens), sequence (Q9UGL1 whole entry, looked up): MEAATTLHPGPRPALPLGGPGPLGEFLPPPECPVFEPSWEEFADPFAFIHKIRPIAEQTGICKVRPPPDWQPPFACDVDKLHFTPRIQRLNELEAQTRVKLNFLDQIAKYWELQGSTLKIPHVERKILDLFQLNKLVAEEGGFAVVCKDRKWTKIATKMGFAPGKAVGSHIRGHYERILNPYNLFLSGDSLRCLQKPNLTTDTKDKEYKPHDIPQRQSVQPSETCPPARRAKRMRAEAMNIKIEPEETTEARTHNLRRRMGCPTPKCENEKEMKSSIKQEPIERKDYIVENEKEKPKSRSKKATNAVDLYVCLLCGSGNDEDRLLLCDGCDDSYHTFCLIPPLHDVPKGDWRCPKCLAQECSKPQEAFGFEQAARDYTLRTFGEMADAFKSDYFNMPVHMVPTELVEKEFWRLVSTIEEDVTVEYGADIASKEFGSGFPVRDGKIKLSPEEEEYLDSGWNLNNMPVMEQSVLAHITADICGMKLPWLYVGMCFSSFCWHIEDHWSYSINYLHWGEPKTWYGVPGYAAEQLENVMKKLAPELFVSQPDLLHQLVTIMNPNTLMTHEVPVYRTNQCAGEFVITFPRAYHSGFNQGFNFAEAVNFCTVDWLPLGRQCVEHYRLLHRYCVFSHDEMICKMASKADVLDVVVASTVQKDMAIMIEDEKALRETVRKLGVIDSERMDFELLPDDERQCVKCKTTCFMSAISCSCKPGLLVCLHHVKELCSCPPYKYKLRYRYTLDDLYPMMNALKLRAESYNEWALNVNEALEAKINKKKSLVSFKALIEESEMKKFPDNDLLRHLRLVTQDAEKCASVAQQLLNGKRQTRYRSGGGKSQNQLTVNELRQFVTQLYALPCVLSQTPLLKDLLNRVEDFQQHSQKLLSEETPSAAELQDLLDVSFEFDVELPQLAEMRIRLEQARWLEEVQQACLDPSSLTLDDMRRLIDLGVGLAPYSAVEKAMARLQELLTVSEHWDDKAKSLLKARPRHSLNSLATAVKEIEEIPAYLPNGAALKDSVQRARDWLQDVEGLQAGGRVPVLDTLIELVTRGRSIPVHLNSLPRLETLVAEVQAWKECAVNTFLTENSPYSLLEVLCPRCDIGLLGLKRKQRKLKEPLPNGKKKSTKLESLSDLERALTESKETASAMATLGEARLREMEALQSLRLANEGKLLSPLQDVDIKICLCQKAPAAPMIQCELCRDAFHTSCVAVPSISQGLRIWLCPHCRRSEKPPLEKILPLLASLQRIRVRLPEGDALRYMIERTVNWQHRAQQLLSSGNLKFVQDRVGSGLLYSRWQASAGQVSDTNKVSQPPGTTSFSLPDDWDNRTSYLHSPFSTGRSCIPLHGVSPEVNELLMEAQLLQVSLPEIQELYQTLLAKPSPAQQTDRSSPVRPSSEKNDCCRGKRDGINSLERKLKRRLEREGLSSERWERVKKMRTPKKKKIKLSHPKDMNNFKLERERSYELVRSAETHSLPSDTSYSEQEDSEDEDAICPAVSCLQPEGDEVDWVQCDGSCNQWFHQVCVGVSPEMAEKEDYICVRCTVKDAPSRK

For `CC(C)=CCC/C(C)=C/CC/C(C)=C/C(=O)OCC(=O)[C@@]1(O)CC[C@H]2[C@@H]3CCC4=CC(=O)C=C[C@]4(C)[C@H]3[C@@H](O)C[C@@]21C`, the Potency result in [1] and in [2] was “inactive” in each case.
For the compound `CCN(CC)CC(=O)OCC(=O)[C@@]1(O)CC[C@H]2[C@@H]3CCC4=CC(=O)CC[C@]4(C)[C@H]3[C@@H](O)C[C@@]21C`, the Potency entry in assay [1] and in assay [3] was “inactive” throughout.
Take `O=c1[nH]sc2cc(Cl)ccc12`: the Potency entry in assay [1] and in [3] was “inactive” throughout.
`CC(=O)OCC(=O)[C@@]1(O)[C@H](OC(C)=O)C[C@H]2[C@@H]3CCC4=CC(=O)C=C[C@]4(C)[C@@]3(F)[C@@H](O)C[C@@]21C`: the Potency result in assay [1], in [3] and in assay [2] was “inactive” throughout.
As for `Cc1nc(N)nc(N)c1-c1ccc(Cl)c(Cl)c1`, the Potency result in assay [1] and in assay [3] was “inactive” throughout.
For `Nc1ccc2cc3ccc(N)cc3nc2c1`, the Potency in assay [1] was 5.26 µM (active).
With `COc1cc(/C=C/C(N)=O)cc(OC)c1OC`, the Potency result in assay [1], in [3] and in assay [2] was “inactive” throughout.
In the case of `CCC(=O)O[C@]1(C(=O)COC)[C@@H](C)C[C@H]2[C@@H]3CCC4=CC(=O)C=C[C@]4(C)C3(F)[C@@H](O)C[C@@]21C` (stereo partly specified), the Potency entry in assay [1], in assay [3] and in assay [2] was “inactive” throughout.
For `CCC1(c2cnc[nH]2)Cc2ccccc2C1`, the Potency result in assay [1], in assay [3] and in assay [2] was “inactive” each time.
Regarding `O=C1NC(=O)/C(=C/c2ccc3c(c2)OC(F)(F)O3)S1`, the Potency result (in assay [4]; in the assay with Furin (Homo sapiens)) was “inactive” in each case. The Potency in assay [5] is 12.4 µM (active); in assay [6] it was 12.6 µM (active); in assay [7], 7.84 µM (active); in [8], 7.94 µM (active); in assay [9], 5.01 µM (active); in assay [12] it was 11.7 µM (active). Moreover, the outcome in [10] and in [11] was inactive.
With `CC(=O)O[C@@H]1C(=O)O[C@@H]2[C@H]1OC(=O)[C@@H]2OC(C)=O`, the Potency entry in assay [1], in assay [3], in assay [6] and in assay [2] was “inactive” throughout. The call in assay [13] was inactive.
